# Measured values taken from PubChem BioAssay AID504462 (Sanford-Burnham Center for Chemical Genomics, 2011).
# About 1,700 (0.5%) of roughly 340,000 compounds were called active. What follows is part of a selection rich in actives, with near analogues and random picks from the rest. Unmarked numbers belong to inactive results. No stated cut-off is given here; in the data, active means inhibition above about 40%; inactive means the rest.
# Molecular target: Cysteine protease ATG4B (Homo sapiens) (UniProt Q9Y4P1)
# Experiment: ATG4B protease inhibitors, primary screen, biochemical, fluorescence, uHTS (AID 504462)
# Details: ATG4B cleavage of LC3-PLA2, NBD-HPC fluorescence, 1 h; at 8.33 µM; stronger effect = higher value
# Sequence of Cysteine protease ATG4B (Homo sapiens) (Q9Y4P1 whole entry, looked up): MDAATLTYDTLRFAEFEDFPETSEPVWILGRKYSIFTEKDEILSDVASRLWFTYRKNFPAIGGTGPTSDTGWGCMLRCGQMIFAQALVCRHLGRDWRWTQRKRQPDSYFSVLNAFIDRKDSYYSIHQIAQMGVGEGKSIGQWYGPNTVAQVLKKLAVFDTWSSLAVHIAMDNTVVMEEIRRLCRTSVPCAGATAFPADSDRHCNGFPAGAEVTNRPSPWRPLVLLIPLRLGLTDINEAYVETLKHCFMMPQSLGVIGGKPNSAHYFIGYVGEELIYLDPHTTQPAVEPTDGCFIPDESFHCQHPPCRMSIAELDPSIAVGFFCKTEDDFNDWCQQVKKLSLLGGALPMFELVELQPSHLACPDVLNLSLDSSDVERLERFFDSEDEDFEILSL
row,Structure (SMILES),inhibition
1,Cc1nc(SCC(=O)N2CCc3ccccc3C2)c2c(C)c(C)sc2n1,71.6% (active)
2,O=C(CCn1nnc2ccccc2c1=O)N[C@@H](Cc1c[nH]c2ccccc12)C(=O)O,0.19%
3,O=C1c2ccccc2C(=O)N1CCCCCCN1C(=O)c2ccccc2C1=O,2.67%
4,Cc1c(N=Nc2ccc(N(C)C)cc2)c(=O)n(-c2ccccc2)n1C,-2.28%
5,Cc1ccc(OCCOc2cccc(/C=N/NC(N)=O)c2)cc1,-2.28%
6,O=C1/C(=C/c2cccs2)CCc2ccccc21,15.7%
7,COc1cc2ccccc2cc1C(=O)Nc1ccccc1C,-2.98%
8,CCOC(=O)C1=C(C)N(C[C@@H]2CC[C@@H](Cc3ccc(-c4ccccc4)cc3)O2)C(=O)NC1c1ccc([N+](=O)[O-])cc1 (some centres not stated),1.26%
9,CCOn1c(SC(C)C)nc2ccccc2c1=O,7.51%
10,O=C(c1cc(-c2cccc(O)c2)on1)N1CCc2ccccc2C1,35.8%
11,CCCN1C2CCCC1CC(NC(=O)c1cccc(OC)c1)C2 (configuration not stated),-4.61%
12,CC1Cc2ccccc2N1C1=CC(=O)CC(C)(C)C1 (configuration not stated),-2.3%
13,CC(=O)c1c(C)n(-c2ccc(C)cc2)c2ccc(O)cc12,-0.19%
14,COc1ccc(Br)cc1C(=O)Nc1cccc(C)c1C,7.75%
15,O=C(O)c1ccc(S(=O)(=O)N2CCOCC2)o1,0.56%
16,COC(=O)N/N=C/c1c[n+]([O-])c2ccccc2[n+]1[O-],-2.96%
17,CCOc1cc(/C=C2\SC(N3CCCCC3)=NC2=O)ccc1O,-6.5%
18,COc1ccc(/C=C2/CCCc3ccccc3C2=O)cc1,42.3% (active)
19,COc1ccccc1CCNC(=O)CSc1nnc2ccc(-c3cccnc3)nn12,0.74%
20,COCC(C)n1c(SCC(=O)NC2CCCCC2C)nc2ccccc2c1=O (configuration not stated),-0.82%
21,C/C(=N\NC(=O)CSc1nc2ccccc2c(=O)n1-c1ccccc1C)c1cccs1,8.49%
22,CC(=O)NC1(c2cccc(F)c2)CCN(CC(=O)NC(C)C)CC1,-3.58%
23,Nc1c(Cl)cc(-c2csc(N3CCCC3c3nc4cc(Cl)c(Cl)cc4n3CCOCCO)n2)cc1Cl (configuration not stated),-22.9%

row,Structure (SMILES),inhibition
1,COC(=O)c1c(NC(=O)COC(=O)[C@@H](NS(=O)(=O)c2ccccc2)C(C)C)sc2c1CCC2,71% (active)
2,O=C(COC(=O)c1cc2c(s1)CCCC2)NCc1ccccc1Cl,40.4% (active)
3,Cc1ccccc1CSc1nnc(-c2ccccc2)c(=O)[nH]1,11.3%
4,S=C(NCc1ccco1)NCc1ccccc1Cl,13.4%
5,Clc1ccccc1CSc1nnc(-c2ccco2)c(-c2ccco2)n1,54.2% (active)
6,CCc1nn(-c2cc(Oc3cccc4ccccc34)nc(-c3ccccc3)n2)c(N)c1C#N,-7.41%
7,COc1ccc(NC(=O)C2CCC(CNc3c(N4CCCCC4)c(=O)c3=O)CC2)c(OC)c1 (configuration not stated),26.1%
8,CC(C)(C)c1ccc(Oc2ccc(N)cc2)cc1,7.75%
9,Cc1nn(CC(=O)Nc2ccc(N(C)C)cc2)c(C)c1[N+](=O)[O-],-1.82%
10,CC(C)(CNC(=O)c1cc(=O)[nH]c2ccccc12)N1CCOCC1,-6.8%
11,COC(=O)Cc1ccc(NC(=S)NCc2ccccc2)cc1,8.5%
12,CCc1ccc(C(CNc2nc(C(F)(F)F)nc3ccccc23)N(C)C)cc1 (configuration not stated),19.9%
13,O=C(Cn1cc(/C=N/NC(=O)c2cccc(C(F)(F)F)c2)c2ccccc21)Nc1ccc(F)cc1,5.83%
14,O=C(O)c1ccc([N+](=O)[O-])cc1Sc1ccsc1,5.83%
15,O=C(Nc1cccc2c1CCCC2)c1ccc(F)cc1,9.34%
16,Cc1ccc(-c2nnn(CC(=O)N(CCO)C(C(=O)NC(C)(C)C)c3ccncc3)n2)cc1 (configuration not stated),3.82%
17,CCOC(=O)N/N=C/c1cn(Cc2ccccc2Cl)c2ccccc12,48% (active)
18,CC(=O)c1ccc(S(=O)(=O)NCc2nnnn2-c2ccccc2)cc1,-3.36%
19,COc1cccc(-c2coc3cc4oc(=O)c(CC(=O)O)c(C)c4cc23)c1,2.29%
20,CC1O[C@H](OC2C(COC3OC(CO)C(O)[C@H](O)C3O)OC(OC3CC[C@]4(C)C(CC[C@@]5(C)[C@@H]4C=C[C@]46OC[C@@]7(CCC(C)(C)C[C@H]74)C(O)C[C@@]56C)C3(C)C)C(O)C2O)C(O)C(O)C1O (some centres not stated),-8.64%
21,O=C(CNC(=O)c1ccc(Br)o1)NCC1CCCO1 (configuration not stated),-6.66%
22,O=C(NCCS(=O)(=O)N1CCN(c2ccccc2F)CC1)c1ccc(Br)o1,-9.9%
23,CC(C)CNc1ncnc2c1cnn2Cc1ccc(Cl)cc1,-1.96%

row,Structure (SMILES),inhibition
1,CCOc1ccc(NC(=O)CSc2nc3c(c(=O)n2-c2ccccc2OC)SCC3)cc1,-6.73%
2,O=C(C1CCN(S(=O)(=O)Cc2ccccc2)CC1)N1CCCc2ccccc21,13.8%
3,O=C(CN(C(=O)c1csnn1)c1cccc(Cl)c1)NC1CCCC1,5.82%
4,Cc1ccc(C2=N/C(=C\c3ccc(OS(=O)(=O)c4ccc(C)cc4)cc3)C(=O)O2)cc1,-3.55%
5,Cc1nc2ccccc2c(C)c1C(=O)c1ccc(F)cc1,-2.83%
6,COc1ccc(NC(=O)COc2ccc(C(=O)c3ccc(F)cc3)cc2)cc1S(N)(=O)=O,97.7% (active)
7,Cc1cccc(C)c1N1CCN(S(=O)(=O)N2CCCCC2)CC1,54.5% (active)
8,COc1cc(C)c(S(=O)(=O)N2CCOCC2)c(C)c1C,-9.43%
9,COc1ccc(CNC(=O)C2CCN(S(=O)(=O)c3ccc(SC)cc3)CC2)cc1,-7.7%
10,O=C(Nc1ccccc1Cl)N1CCN(c2ccc3nncn3n2)CC1,-9.87%
11,Cc1onc(C(=O)NCc2ccc(F)cc2)c1[N+](=O)[O-],1.98%
12,O=C1Nc2cc(Cl)c(Cl)cc2N(O)N1c1ccccc1Cl,0.16%
13,CCN(C[C@H]1N[C@@](CC)(C(=O)OC)[C@H]2C(=O)N(Cc3ccccc3)C(=O)[C@@H]12)S(=O)(=O)c1ccc(C(F)(F)F)cc1,1.74%
14,O=C(CCc1ccccc1)Nc1ccc(NC(=O)C2CC2)nc1,-15.9%
15,O=C(CNC(=O)[C@@H]1Cc2ccccc2CN1)NC1CCCCC1,-3.14%
16,ClC1(Cl)CC1CSc1ncn[nH]1 (configuration not stated),-3.17%
17,CCN=C1SC(CC(=O)Nc2ccc(C)cc2)C(=O)N1CC (configuration not stated),-0.27%
18,COc1ccc(-c2[nH]nc3c2C(c2ccncc2)C(C#N)=C(N)O3)cc1 (configuration not stated),-11%
19,O=C(c1n[nH]c2c1CCC2)N1CCCC(Nc2cccc(F)c2)C1 (configuration not stated),5.08%
20,CN(Cc1c(F)cccc1Cl)S(=O)(=O)c1cccs1,49.8% (active)
21,NC(=O)CSc1nnc(NC(=O)c2ccc3ccccc3c2)s1,5.71%
22,CCn1c(Cc2ccc(OC)cc2)nnc1SCC(=O)Nc1ccc(N2CCOCC2)cc1,-5.02%
23,CCOC(=O)c1c(C)[nH]c2c1-c1ccccc1C(=O)C2=O,47% (active)

row,Structure (SMILES),inhibition
1,Nc1c(Cl)cc(S(N)(=O)=O)cc1S(N)(=O)=O,3.68%
2,CC1CCN(Cc2nc3c(c(=O)n(C)c(=O)n3C)n2CCc2ccccc2)CC1,-1.37%
3,NC(=O)Cc1ccc2sc(-c3ccccc3)nc2c1,71.4% (active)
4,COc1ccc(/C=N/n2nnnc2N)cc1OC,4.77%
5,CCOC(=O)c1c(-c2ccccc2)oc2cc(Br)c(O)c(C=O)c12,49.9% (active)
6,O=C(Nc1cccc(Cl)c1N1CCOCC1)c1cccnc1,-5.52%
7,O=C(NCCCc1ccccc1)C(=O)c1c[nH]c2ccccc12,0.84%
8,Cc1cccc(C(=O)N2CCN(S(=O)(=O)N3CCCCC3)CC2)c1,0.43%
9,O=C(c1cn2ccccc2n1)N1CCc2c([nH]c3ccccc23)C1c1ccccn1 (configuration not stated),-13.7%
10,Cc1c([N+](=O)[O-])c(N)nn1C,-3.74%
11,CC(C)CCn1c(=O)c2c(nc3n2CCCN3Cc2ccccc2)n(C)c1=O,3.87%
12,Cc1c(Cl)c([N+](=O)[O-])nn1Cc1ccc(C(=O)N/N=C\c2cc(Cl)ccc2O)o1,64.3% (active)
13,CCCCN(C(=O)CSCC(=O)Nc1ccc(OC)cc1)c1c(N)n(CCC)c(=O)[nH]c1=O,-1.8%
14,Cn1cccc1/C=C1\SC(=S)N(NC(=O)c2ccc(Cl)cc2)C1=O,11.7%
15,O=C(N[C@@H](Cc1c[nH]c2ccccc12)C(=O)O)OCC1c2ccccc2-c2ccccc21,61.3% (active)
16,COc1ccc2c(c1)C(c1cccs1)=NNC(c1cccnc1)=N2,0.69%
17,Cc1ccc(-c2cc(C(=O)N3CCc4ccccc4C3)no2)cc1,40% (active)
18,Cn1c(SCc2c(F)cccc2Cl)nnc1-c1cnccn1,-6.8%
19,O=C(Nc1cccc(F)c1)NC1CCCc2ccccc21 (configuration not stated),72.2% (active)
20,CCOC(=O)c1[nH]c2ccccc2c1N=C(C)N(CC)CC,-9.79%
21,CCCCn1c(N)c(N(CC(C)C)C(=O)CSc2ccc([N+](=O)[O-])cc2)c(=O)[nH]c1=O,8.17%
22,O=C(CSc1nc(-c2ccccc2)cs1)Nc1cccc([N+](=O)[O-])c1,41.4% (active)
23,CCN1CCCC1CNC(=O)Cn1cnc2ccc(S(=O)(=O)N3CCC(C)CC3)cc2c1=O (configuration not stated),-2.67%
